± gives the standard deviation.
tested on: MILI (PIWIL2) piRISC loaded with L1MC piRNA (26 nt); assay: pre-steady-state target cleavage rate (min^-1); guide: L1MC piRNA 5'p-UAACUAAAUACUAUGCAAGCUGUAGG; MIWI and MILI are mouse PIWI proteins and EfPiwi is from a freshwater sponge; tags in brackets are library labels; higher = faster piRNA-guided slicing of the target; conditions: auxiliary factor: 500 nM mouse GTSF1
How it was run: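 The pre-steady-state cleavage rate came from a burst-and-steady-state fit to pooled data from three Cleave-'n-Seq trials, in which uncleaved targets were sequenced and normalised to depth and to weakly complementary targets. Each reaction held 0.1 nM transcribed, DNA-blocked target RNA library and 1 nM active affinity-purified piRISC carrying one synthetic guide, with or without 500 nM GTSF1 partner protein, in HEPES–potassium acetate buffer at 33 °C for 0–8 or 0–960 min. k3 was capped at 0.0001 min^-1.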

Sequence | pre-steady-state target cleavage rate
UCCUGGAUGUCGAAGCAUAGUAUUUAGUUC [g2:g16:cont:t1C] | 0.0284 ± 0.0076
UCCUGGAUCAGCUUGCAAUGUAUUUAGAAA | 0.0496 ± 0.013
UCCUGGAUCAGCUUGGUUAGUAUUUAGAAA | 0.0485 ± 0.016
UCCUGGAUCAGCUUGGUAAGUAUUUAGUAA | 0.0371 ± 0.011
UCCUGCUACAGCUUGCAAAGUAUUUACUUA | 0.0653 ± 0.0078
UCCUCCUACAGCUUGCAUAGAUUUUACAAA | 0.0174 ± 0.0071
UCCUGCUACAGCUUGCAUAGUAAUAAGUUA | 0.238 ± 0.03
UCCUGGAUGUCGAACGUAACUAUAUAGUUA | < 0.0001
UCCUGGUACAGCUUGCAUUGUAUUAAGUUA | 0.0503 ± 0.011

same assay, conditions: auxiliary factor: none (no GTSF1)

Sequence | pre-steady-state target cleavage rate
UCCUGGAUGUCGUUCCAUAGUAUUUAGAUA | < 0.0001
UCCUGGAUGUCCAACCAUAGUAUUUAGUAA | < 0.0001
UCCUGGAUGUCGAACGUAUCUAUAUUGUUA | < 0.0001
UCCUGGAUGUCGAACGAUUCAAUUUAGUUA | < 0.0001
UCCUGGAUGUCGAACCAUAAUAUUUAGUUA | < 0.0001
UCCUGGAUGUCGAACGAUAGUUAAUAGUUA | < 0.0001
UCCUGGAUGUCGAACGUAUGCUAUUUAGUUA | < 0.0001

Reference: the supplement of paper PMC10338343
